Several values for one entry are separate records, joined by “and”; a condition that tells them apart may be missing. Equal entries are not always repeated. Inconclusive results are not listed. More than one record can exist for a structure, and the calls need not agree. Activity calls are given as the source filed them. Unless noted, calls come from the whole dose curve.
Tests used:
[1] = Nuclear factor erythroid 2-related factor 2/antioxidant responsive element (Nrf2/ARE) small molecule agonists: qHTS cell viability counter screen in human keratinocytes (AID 1919968; active = well fitted curve in the direction sought with a large enough effect in the repeat runs; an effect the other way counts as inactive or inconclusive; note: nearly all actives have a fitted effect of over 55% in size; note: potency is the fitted concentration of half-maximal effect)
Outline: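 Cells of the KeratinoSens line were plated at 1,500 per well and left for 5 h before compound transfer from DMSO stocks. After a 23 h incubation (37 C, 5% CO2), CellTiter-Fluor was added. Signal was taken as fluorescence intensity 1 h later.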

[2] = Nuclear factor erythroid 2-related factor 2/antioxidant responsive element (Nrf2/ARE) small molecule agonists: luciferase reporter gene qHTS assay in human keratinocytes (AID 1919969); note: nearly all actives have a fitted effect of over 35% in size; note: potency is the fitted concentration of half-maximal effect
[3] = molecular target: Gonadotropin-releasing hormone receptor (Homo sapiens) (UniProt P30968); experiment: Human gonadotropin-releasing hormone receptor (GnRHR) small molecule agonists, calcium flux assay in GnRHR-HEK293 cells (AID 1920063); note: nearly all actives have a fitted effect of over 35% in size
Sequence of Gonadotropin-releasing hormone receptor (Homo sapiens) (P30968 whole entry, looked up): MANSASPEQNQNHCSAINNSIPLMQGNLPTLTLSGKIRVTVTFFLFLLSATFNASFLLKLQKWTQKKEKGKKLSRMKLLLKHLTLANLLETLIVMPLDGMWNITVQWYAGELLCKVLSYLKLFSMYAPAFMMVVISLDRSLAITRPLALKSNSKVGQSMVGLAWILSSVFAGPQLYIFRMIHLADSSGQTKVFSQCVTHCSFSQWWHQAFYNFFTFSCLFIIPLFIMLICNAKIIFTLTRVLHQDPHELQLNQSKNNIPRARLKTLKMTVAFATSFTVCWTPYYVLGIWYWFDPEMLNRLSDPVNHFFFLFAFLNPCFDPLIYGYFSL
Outline: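 Compounds dissolved in DMSO are pin-transferred onto dye-loaded GnRHR-HEK293 cells, which were seeded 18 h before at 37 C/5% CO2. Calcium signal is read as fluorescence intensity at 1 s intervals for 3 min.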

[4] = molecular target: KiSS-1 receptor (Homo sapiens) (UniProt Q969F8); experiment: Human kisspeptin (KISS1R) small molecule agonists, calcium flux assay in KISS1R-HEK293 cells (AID 1920064; active = well fitted curve in the direction sought with a large enough effect in the repeat runs; an effect the other way counts as inactive or inconclusive)
Sequence of KiSS-1 receptor (Homo sapiens) (Q969F8 whole entry, looked up): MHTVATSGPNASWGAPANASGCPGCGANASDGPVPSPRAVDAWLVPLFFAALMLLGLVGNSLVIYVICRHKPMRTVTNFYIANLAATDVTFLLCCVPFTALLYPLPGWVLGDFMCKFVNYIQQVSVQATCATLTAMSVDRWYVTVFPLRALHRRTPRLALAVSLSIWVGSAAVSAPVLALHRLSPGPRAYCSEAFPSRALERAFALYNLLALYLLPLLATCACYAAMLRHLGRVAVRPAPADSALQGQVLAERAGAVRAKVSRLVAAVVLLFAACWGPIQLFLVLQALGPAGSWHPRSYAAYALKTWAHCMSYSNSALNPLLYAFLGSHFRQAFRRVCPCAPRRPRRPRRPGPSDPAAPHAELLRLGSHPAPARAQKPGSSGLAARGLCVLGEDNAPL
Outline: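 Cell line: HEK293, stable human KISS1R. Dye loading 1 h at 37 C after 18 h culture. Read: kinetic fluorescence, 480/540 nm, 3 min at 1 s intervals.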

[5] = G protein-coupled receptor (GPCR) small molecule agonists, calcium flux assay: HEK293 wild type cell line counter screen (AID 1920065)
Outline: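 Tox21 10K compounds, 15 concentrations each in triplicate, pin-transferred in DMSO onto dye-loaded cells; kinetic read at 480/540 nm for 3 min, 1 s intervals.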

[6] = p53 small molecule agonists, cell-based qHTS assay with human liver microsomes (AID 1963577)
Outline: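 Compounds act here after metabolic activation: human liver microsomes and NADPH, both at 0.5 mg/mL final, were co-added to p53RE-bla cells. Incubation ran 16 h at 37 C, followed by LiveBLAzer detection.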

[7] = p53 small molecule agonists, cell-based qHTS assay with rat liver microsomes (AID 1963578)
Outline: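 Read-out is beta-lactamase reporter fluorescence (LiveBLAzer, 2 h, room temperature, dark) in p53RE-bla cells treated 16 h at 37 C with compound, rat liver microsomes and NADPH, both 0.5 mg/mL final.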

[8] = p53 small molecule agonists, cell-based qHTS assay with human liver microsomes: qHTS cell viability counter screen (AID 1963579); note: nearly all actives have a fitted effect of over 45% in size; note: potency is the fitted concentration of half-maximal effect
Outline: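 Cells carrying the p53 response-element beta-lactamase reporter are treated for 16 h at 37 C with test compounds in the presence of human liver microsomes and NADPH (both 0.5 mg/mL final); ATP-based CellTiter-Glo luminescence then reports viability.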

[9] = p53 small molecule agonists, cell-based qHTS assay with rat liver microsomes: qHTS cell viability counter screen (AID 1963580); note: nearly all actives have a fitted effect of over 45% in size
Outline: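 Luminescent ATP readout (CellTiter-Glo, 30 min at room temperature) reports viability of p53RE-bla HCT-116 cells after 16 h at 37 C with test compounds under metabolic activation by rat liver microsomes and NADPH at 0.5 mg/mL final each.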

[10] = p53 small molecule agonists, cell-based qHTS assay: qHTS cell viability counter screen (AID 1963581); note: nearly all actives have a fitted effect of over 45% in size
Outline: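 ATP content measured by luminescence in HCT-116 p53RE-bla cells treated 16 h at 37 C, same wells as the reporter screen.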

[11] = p53 small molecule agonists, cell-based qHTS assay (AID 1963582; active = well fitted activation curve with a large enough effect in the signal ratio in the repeat runs, not every such curve was filed as active; the % refers to the signal ratio)
Outline: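 16 h compound exposure (37 C) of p53 response element–bla cells, preceded by 5 h recovery at 37 C/5% CO2; read-out via LiveBLAzer B/G FRET substrate, 2 h RT, fluorescence intensity.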

[12] = molecular target: Muscarinic acetylcholine receptor M1 (Homo sapiens) (UniProt P11229); experiment: Cholinergic receptor muscarinic 1 (CHRM1) small molecule antagonists, cell-based qHTS assay (AID 1963588); note: nearly all actives have a fitted effect of over 40% in size
Sequence of Muscarinic acetylcholine receptor M1 (Homo sapiens) (P11229 whole entry, looked up): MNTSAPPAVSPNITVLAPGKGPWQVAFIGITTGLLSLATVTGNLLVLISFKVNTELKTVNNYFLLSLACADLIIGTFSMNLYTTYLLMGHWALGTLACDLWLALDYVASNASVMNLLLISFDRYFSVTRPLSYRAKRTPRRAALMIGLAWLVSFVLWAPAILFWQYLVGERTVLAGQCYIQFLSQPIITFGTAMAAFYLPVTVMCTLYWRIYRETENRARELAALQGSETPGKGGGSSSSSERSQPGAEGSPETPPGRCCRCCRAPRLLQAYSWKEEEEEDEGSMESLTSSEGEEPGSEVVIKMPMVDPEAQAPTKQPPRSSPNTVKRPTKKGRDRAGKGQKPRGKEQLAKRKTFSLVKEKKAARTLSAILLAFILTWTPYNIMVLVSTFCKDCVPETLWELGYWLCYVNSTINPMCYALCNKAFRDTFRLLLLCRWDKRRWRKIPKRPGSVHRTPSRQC
Outline: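 Compounds were tested at 15 concentrations in three independent runs. Dye-loaded CHRM1-CHO cells were exposed 5 min at room temperature before stimulation by acetylcholine added at 50nM. Intracellular calcium was read kinetically on FDSS for 3 min.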

[13] = molecular target: Muscarinic acetylcholine receptor M1 (Homo sapiens) (UniProt P11229); experiment: Cholinergic receptor muscarinic 1 (CHRM1) small molecule agonists, cell-based qHTS assay (AID 1963589); note: nearly all actives have a fitted effect of over 35% in size
Outline: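 Homogeneous fluorescence calcium flux, agonist mode. Human M1-expressing CHO cells; compound dosed at 15 concentrations, three independent runs; signal sampled every 1 sec.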

[14] = cAMP Responsive Elements (CRE) small molecule agonists, cell-based qHTS assay (AID 1963590)
Outline: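 HEK 293T cells stably bearing CRE-bla were plated at 2,000 cells per well and rested 18 h. Compounds, positive controls or DMSO were added for 3 h at 37 C. LiveBLAzer B/G substrate was then loaded for 2 h at room temperature.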

[15] = cAMP Responsive Elements (CRE) small molecule antagonists, cell-based qHTS assay (AID 1963591; active = well fitted inhibition curve with a large enough effect in the signal ratio in the repeat runs, not every such curve was filed as active; the % refers to the signal ratio)
Outline: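 First, CRE-bla HEK293T cells settled 18 h at 37 C. Next, compound and 0.25 uM final NKH477 were applied for 3 h. Last, LiveBLAzer B/G substrate was loaded for 2 h at room temperature.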

[16] = molecular target: Beta-2 adrenergic receptor (Homo sapiens) (UniProt P07550); experiment: Adrenergic beta2 receptor (ADRB2) small molecule antagonists, cell-based qHTS assay (AID 1963592); note: series mostly up to about 92 µM; nearly all actives have a fitted effect of over 50% in size
Sequence of Beta-2 adrenergic receptor (Homo sapiens) (P07550 whole entry, looked up): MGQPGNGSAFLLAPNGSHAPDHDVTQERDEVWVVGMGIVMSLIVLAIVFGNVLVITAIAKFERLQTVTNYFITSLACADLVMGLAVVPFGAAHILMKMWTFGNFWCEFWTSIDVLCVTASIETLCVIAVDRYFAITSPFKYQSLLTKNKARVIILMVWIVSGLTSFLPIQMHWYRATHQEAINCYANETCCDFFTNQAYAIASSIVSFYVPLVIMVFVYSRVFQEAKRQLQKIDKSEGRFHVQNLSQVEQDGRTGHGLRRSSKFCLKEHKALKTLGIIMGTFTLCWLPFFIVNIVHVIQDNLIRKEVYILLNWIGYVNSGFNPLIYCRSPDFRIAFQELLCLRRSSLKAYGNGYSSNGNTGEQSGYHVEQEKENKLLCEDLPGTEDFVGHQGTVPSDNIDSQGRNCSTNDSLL
Outline: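 Assay format: CHO-ADRB2 cells, 18-20hr seeding at 37C/5% CO2, then compound plus 1nM isoproterenol agonist mix for 0.5hr RT. Homogeneous time-resolved fluorescence cAMP detection after 1hr, expressed as 665/615 nm ratio.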

[17] = molecular target: D(2) dopamine receptor (Homo sapiens) (UniProt P14416); experiment: Dopamine D2 receptor (DRD2) small molecule agonists, cell-based qHTS assay (AID 1963594); note: nearly all actives have a fitted effect of over 35% in size
Sequence of D(2) dopamine receptor (Homo sapiens) (P14416 whole entry, looked up): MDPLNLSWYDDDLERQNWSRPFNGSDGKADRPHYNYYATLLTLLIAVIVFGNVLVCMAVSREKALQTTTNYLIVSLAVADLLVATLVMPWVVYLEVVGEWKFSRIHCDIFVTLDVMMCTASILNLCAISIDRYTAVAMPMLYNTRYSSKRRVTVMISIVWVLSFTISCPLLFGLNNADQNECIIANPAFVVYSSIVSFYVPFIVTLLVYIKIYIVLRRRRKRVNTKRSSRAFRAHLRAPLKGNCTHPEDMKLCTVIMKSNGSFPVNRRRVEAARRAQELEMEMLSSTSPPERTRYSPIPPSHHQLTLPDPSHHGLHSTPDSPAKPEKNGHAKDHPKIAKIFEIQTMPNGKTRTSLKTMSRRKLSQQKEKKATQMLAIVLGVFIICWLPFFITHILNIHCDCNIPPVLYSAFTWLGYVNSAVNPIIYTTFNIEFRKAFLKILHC
Outline: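 HEK293 cells stably expressing DRD2 were cultured 24 h at 37 C, then given Ro20-1724 (0.1 mM final) and compounds for 10 min at room temperature. NKH477 (200nM) was then added for 30 min. cAMP was read by HTRF.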

[18] = molecular target: D(2) dopamine receptor (Homo sapiens) (UniProt P14416); experiment: Dopamine D2 receptor (DRD2) small molecule antagonists, cell-based qHTS assay (AID 1963595; active = well fitted inhibition curve with a large enough effect in the signal ratio in the repeat runs, with a control signal flat; the % refers to the signal ratio)
Outline: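 In this cell-based antagonist screen, compounds act for 10 min at room temperature before a 30 min challenge with 12 nM quinpirole and 200 nM NKH477. cAMP is quantified by HTRF competition in DRD2-HEK293 cells containing 0.1 mM Ro20-1724.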

[19] = molecular target: 5-hydroxytryptamine receptor 2A (Homo sapiens) (UniProt P28223); experiment: 5-hydroxytryptamine receptor 2A (HTR2A) small molecule agonists, cell-based qHTS assay (AID 1963587); note: nearly all actives have a fitted effect of over 30% in size
Sequence of 5-hydroxytryptamine receptor 2A (Homo sapiens) (P28223 whole entry, looked up): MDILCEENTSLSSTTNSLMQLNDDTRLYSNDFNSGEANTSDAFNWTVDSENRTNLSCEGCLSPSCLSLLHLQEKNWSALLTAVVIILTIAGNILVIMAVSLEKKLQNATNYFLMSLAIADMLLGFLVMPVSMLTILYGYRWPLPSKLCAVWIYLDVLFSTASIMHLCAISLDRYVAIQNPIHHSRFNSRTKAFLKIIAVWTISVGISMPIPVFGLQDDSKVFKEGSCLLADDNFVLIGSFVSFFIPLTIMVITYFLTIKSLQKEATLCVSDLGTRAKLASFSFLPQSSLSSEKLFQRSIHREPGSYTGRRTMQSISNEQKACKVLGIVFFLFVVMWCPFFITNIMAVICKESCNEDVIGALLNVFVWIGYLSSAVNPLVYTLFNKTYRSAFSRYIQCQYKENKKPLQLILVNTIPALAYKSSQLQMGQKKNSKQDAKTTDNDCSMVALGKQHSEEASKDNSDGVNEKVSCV
Outline: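 HTR2A-CHO cells, plated 18 h at 37 C/5% CO2, dye-loaded 1 h at 37 C; compounds in DMSO added by pin tool (agonist mode). Intracellular calcium flux read as kinetic fluorescence on FDSS over 2 min at 1 s intervals.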

[20] = molecular target: Beta-2 adrenergic receptor (Homo sapiens) (UniProt P07550); experiment: Adrenergic beta2 receptor (ADRB2) small molecule agonists, cell-based qHTS assay (AID 1963593);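 note: CHO cells stably overexpressing human ADRB2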
Outline: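 CHO cells stably over-expressing ADRB2 were plated overnight at 37C, then dosed with compounds plus a stimulation mix containing 100uM IBMX and 25uM Ro-20-1724 for 0.5hr at room temperature. cAMP was measured by HTRF competition, 1hr.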

Measured: Potency

CCCCc1ccc(Cl)cc1
inactive: [1] | [2] | [3] | [4] | [5] | [6] | [7] | [8] | [9] | [10] | [11] | [12] | [13] | [14] | [15] | [16] | [17] | [18]

CCCCCCCOC(=O)c1ccccc1C(=O)OCCCCCCC
inactive: [1] | [2] | [3] | [4] | [5] | [6] | [7] | [8] | [9] | [10] | [11] | [19] | [12] | [13] | [14] | [15] | [16] | [20] | [17] | [18]

COC(=O)c1sccc1S(N)(=O)=O
inactive: [1] | [2] | [3] | [4] | [5] | [6] | [7] | [8] | [9] | [10] | [11] | [19] | [12] | [13] | [14] | [15] | [16] | [17] | [18]

c1ccc(Nc2cccc3ccccc23)cc1
inactive: [3] | [4] | [5] | [6] | [7] | [9] | [10] | [11] | [19] | [12] | [13] | [16] | [17] | [18]
active: [1] 61.9 µM | [8] 46.4 µM
inactive and 68.6 µM (active): [2]

CC(C)OC(=O)C(O)(CC(=O)O)CC(=O)O
inactive: [1] | [2] | [3] | [4] | [5] | [6] | [7] | [8] | [9] | [10] | [11] | [19] | [12] | [13] | [14] | [15] | [16] | [17] | [18]

O=C(O)C(S)C(S)C(=O)O (stereo not given)
inactive: [1] | [2] | [3] | [4] | [5] | [6] | [7] | [8] | [9] | [10] | [11] | [19] | [12] | [13] | [14] | [15] | [16] | [17] | [18]

O=C1CCCCCCCCCCCCCCCO1
inactive: [1] | [2] | [3] | [4] | [5] | [6] | [7] | [8] | [9] | [10] | [11] | [19] | [12] | [13] | [14] | [15] | [16] | [17]

From PubChem BioAssay (Tox21)
